The panel holds about 79,000 compounds, 15% with a hit somewhere; the sample as a whole holds those more often. Active and inactive are the calls of the source. Cut-off read from the data, not from the text of the source: active = growth inhibition above about 70%; inactive = the rest.
Assays:
[1] = NCI Yeast Anticancer Drug Screen. Data for the rad50 strain (AID 155);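 note: 0% = growth of vehicle-only cultures of the same strain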; details: S. cerevisiae rad50 strain growth inhibition; at 50.0 µM; hits give high values
In short: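 DNA repair mutant yeast, compound exposure, growth read-out; inhibition is taken relative to vehicle.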

[2] = NCI Yeast Anticancer Drug Screen. Data for the mec2-1 strain (AID 157); details: S. cerevisiae mec2-1 strain, at 50.0 µM, hits give high values
In short: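 Strain: mec2-1 (DNA repair/cell cycle alteration). Compound exposure, then growth measured; inhibition expressed relative to vehicle.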

[3] = NCI Yeast Anticancer Drug Screen. Data for the sgs1 mgt1 strain (AID 161);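 note: 0% = growth of cultures given vehicle only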; details: S. cerevisiae sgs1 mgt1 strain, at 50.0 µM, hits give high values
In short: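 Read-out: growth inhibition vs vehicle controls. Cells: mutant yeast strain deficient in DNA damage repair.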

[4] = NCI Yeast Anticancer Drug Screen. Data for the cln2 rad14 strain (AID 165);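 note: 0% = growth equal to vehicle treated cultures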; details: S. cerevisiae cln2 rad14 strain, at 50.0 µM, hits give high values
In short: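 Compounds are applied to the cln2 rad14 yeast strain, and growth is then compared with that of vehicle-treated cultures to give inhibition.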

[5] = NCI Yeast Anticancer Drug Screen. Data for the bub3 strain (AID 167); details: S. cerevisiae bub3 mutant strain, at 50.0 µM, hits give high values
In short: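 In this screen, a yeast mutant lacking normal mitotic checkpoint function is challenged with compound. Relative growth versus vehicle gives the inhibition value.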

[6] = NCI Yeast Anticancer Drug Screen. Data for the mlh1 rad18 strain (AID 175); details: S. cerevisiae mlh1 rad18 strain growth inhibition; at 50.0 µM; hits give high values
In short: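 Read-out is yeast growth inhibition, calculated against vehicle-only controls. The compound was applied to a strain engineered with DNA damage repair alterations.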

Measured: growth inhibition

O=C1c2ccc([N+](=O)[O-])cc2C(=O)N1CC(F)(F)F
inactive: [1] -0.9% | [2] 8.35% | [3] 10.6% | [4] 14.8% | [5] -3% | [6] 3.8%

CC(=O)NCC(=O)O
inactive: [1] 3.7% | [2] -8.75% | [3] -35.1% | [4] -7.1% | [5] -9.6% | [6] -10.1%

CC(O)C(NC(=O)c1cnc2ccccc2n1)C(=O)O (stereo not drawn)
inactive: [1] -8.45% | [2] -5.1% | [3] 17.8% | [4] -17.1% | [5] 15.9% | [6] -11.8%

O=C1C=C2CCCCCCCC(C1)C2 (stereo not drawn)
inactive: [1] 11.8% | [2] 1.1% | [3] 2.25% | [4] -1.75% | [5] -1.15% | [6] 3.2%

O=C(OCCCl)Oc1c(Cl)cc([N+](=O)[O-])cc1[N+](=O)[O-]
active: [1] 99.6% | [2] 99.8% | [3] 99.7% | [4] 99% | [5] 99.2% | [6] 99.5%

c1ccc(C2CN3CCSC3=N2)cc1 (stereo not drawn)
inactive: [1] -30.4% | [2] -34.8% | [3] -19.1% | [4] 5.5% | [5] -12.2% | [6] -16.9%

Cc1ccc(N2N=S=CC2=O)cc1
inactive: [1] 40.7% | [2] 11.3% | [3] 37.5% | [4] 13.4% | [5] 20.3% | [6] 34%

Nc1ccnc2cc(Cl)ccc12
inactive: [1] 17.4% | [2] 4.45% | [3] 3.3% | [4] 2.6% | [5] -4.05% | [6] 26.6%

CCOC(=O)C(/C=N\C(=S)Nc1ccc(OCC)cc1)=C(/O)c1ccccc1
inactive: [1] -49.1% | [2] -52.6% | [3] -26.6% | [4] -14.8% | [5] -30.2% | [6] 6.5%

CC(=O)c1cnn(C(N)=O)c1C
inactive: [1] -42.6% | [2] -18.5% | [3] -23.7% | [4] -46.5% | [5] 13.5% | [6] -5.75%

O=c1[nH][nH]c(=O)c(Cl)c1Cl
inactive: [1] 1.55% | [2] 1.6% | [3] -17.5% | [4] 0.25% | [5] -0.85% | [6] 13.3%

CCOC(=O)c1cnc2c(ccc3ncccc32)c1Cl
inactive: [1] -13.9% | [2] -7.45% | [3] 15.8% | [4] 25.2% | [5] 7% | [6] 27.1%

N#CCCN(c1ccc(C=Nc2cccc([N+](=O)[O-])c2)cc1)S(=O)(=O)c1ccccc1
inactive: [1] 0.75% | [2] 5.65% | [3] 14.7% | [4] 8.1% | [5] -1% | [6] 14.4%

CCC(O)(c1ccccc1)C(O)c1ccccc1 (stereo not drawn)
inactive: [1] -2.35% | [2] 8.9% | [3] -4.4% | [4] 3.8% | [5] 4.95% | [6] -15.8%

COc1cc(C(=O)n2c(=O)oc(=O)c3cc([N+](=O)[O-])ccc32)cc(OC)c1OC
inactive: [1] -15.4% | [2] -6.15% | [3] -16.4% | [4] -6.65% | [5] 1.6% | [6] 2.2%

Cc1nc(C(=O)O)ccc1O
inactive: [1] 3.05% | [2] 16% | [3] -1.05% | [4] -3.2% | [5] 0.45% | [6] 4%

CCCCOC(=O)c1ccc(NC(=O)CCC(C)Cl)cc1 (stereo not drawn)
inactive: [1] -15.7% | [2] 13.2% | [3] -2.1% | [4] -22.2% | [5] 16.8% | [6] 6.6%

Cc1nc(Br)c([N+](=O)[O-])[nH]1
inactive: [1] 6.9% | [2] -6.4% | [3] -2.4% | [4] -47.9% | [5] -9.75% | [6] 4.8%

CCCCCCCCCCCCSC1=C(OC)C(=O)C(OC)=C(OC)C1=O
inactive: [1] 33.5% | [2] 13.8% | [3] 26.6% | [4] -5.2% | [5] -1.35% | [6] 16.5%

CCC(=O)Nc1cc(Cl)c(Cl)cc1C
inactive: [1] -8.7% | [2] -12.4% | [3] -13.5% | [4] -85.8% | [5] -27.2% | [6] -12%

Brc1cccc2c(SCCCCCCSc3c4ccccc4nc4c(Br)cccc34)c3ccccc3nc12
inactive: [1] 3.1% | [2] -16.1% | [3] -18.8% | [4] -52.5% | [5] -21% | [6] 5.85%

N#CC1=C(Nc2ccccc2)SC(c2cccs2)NC1=O (stereo not drawn)
inactive: [1] 12.4% | [2] 4.7% | [3] 20.6% | [4] 16.5% | [5] 11.9% | [6] 23.2%

COc1ccc2[nH]cc(CC(NC(C)=O)C(=O)O)c2c1 (stereo not drawn)
inactive: [1] 1.75% | [2] -0.9% | [3] 1.55% | [4] -0.5% | [5] 3.85% | [6] -1.25%

CCOC(=O)C12CCC(=O)C=C1[C@@H](C)C(=O)CC2 (stereo partly drawn)
inactive: [1] -20.1% | [2] -48.6% | [3] -41.1% | [4] -10.2% | [5] -34.7% | [6] -23.4%

Nc1cc(C(=O)O)c2ccccc2c1
inactive: [1] 4.5% | [2] -6.95% | [3] -5.7% | [4] -16.8% | [5] 3.45% | [6] 5.15%

NC(=Nc1ccc([N+](=O)[O-])cc1)c1ccccc1
inactive: [1] 6.95% | [2] 1.6% | [3] -4.05% | [4] -11.9% | [5] 8.3% | [6] 9.65%

NS(=O)(=O)c1ccc(N=C2C(=O)Nc3ccccc32)cc1
inactive: [1] 1.05% | [2] -6.1% | [3] -14.6% | [4] 17.6% | [5] -23.8% | [6] 4.95%

O=C(O)c1cscn1.O=C(O)c1cscn1.[I][Pt][I]
inactive: [1] 5.75% | [2] 3.55% | [3] 13.9% | [4] -17.1% | [5] 0.9% | [6] 48%

CCc1c([N+](=O)[O-])c2cc([N+](=O)[O-])ccc2n1C
inactive: [1] 3.35% | [2] 8.85% | [3] -7.65% | [4] -1.65% | [5] 2.8% | [6] 8.75%

NC(=O)N/N=C/c1ccc2oc3ccccc3c2c1
inactive: [1] 40.2% | [2] 19.1% | [3] 18.4% | [4] 16.5% | [5] 18.4% | [6] 44.5%

CC1Cc2c([nH]c(=O)n(C)c2=O)O1 (stereo not drawn)
inactive: [1] 1.15% | [2] 8.2% | [3] 8.4% | [4] -1.5% | [5] -21.1% | [6] 2.1%

C(=N[C@H]1CCCC[C@H]1N=Cc1ccc[nH]1)c1ccc[nH]1
inactive: [1] 14.8% | [2] -3.6% | [3] 8.75% | [4] 3.45% | [5] 13.9% | [6] 20.7%

CCCCOC(=O)N1CCCCC1
inactive: [1] -9.75% | [2] -8.15% | [3] -17.3% | [4] -5.9% | [5] -14.3% | [6] -5.75%

CCOC(=O)CCC(C)=O
inactive: [1] 22.8% | [2] 11.2% | [3] 14.9% | [4] 20.5% | [5] 14.7% | [6] 11%

Cc1ccccc1I
inactive: [1] -15.2% | [2] -32.3% | [3] -3.2% | [4] 9% | [5] 0.5% | [6] 9.2%

Oc1cc(-n2cccn2)c(O)cc1-n1cccn1
inactive: [1] 23.1% | [2] -4.75% | [3] 15.3% | [4] 5.25% | [5] 12.2% | [6] -39%

O=C1c2cscc2C(=O)c2c(OCc3ccccc3)ccc(OCc3ccccc3)c21
inactive: [1] 3.7% | [2] 6.65% | [3] -7.45% | [4] -5.3% | [5] 1.95% | [6] 7.4%

CCOC(=O)c1ccc(OC)c2[nH]c3c(c(=O)c12)C(=O)c1[nH]c2c(OC)ccc(C(=O)OCC)c2c(=O)c1C3=O
inactive: [1] -25.4% | [2] 15.6% | [3] -23.2% | [4] -17.9% | [5] -0.25% | [6] -25.2%
